Results as given in PubChem BioAssay (NCI).
Compounds without any hit were thinned out: in the full panel of roughly 79,000, 15% have a hit. Activity calls are given as the source filed them. No stated cut-off is given here; in the data, active means growth inhibition above about 70%; inactive means the rest.

Columns and labels:
[1] = NCI Yeast Anticancer Drug Screen. Data for the mlh1 strain (AID 171);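 further: 0% = growth of vehicle-treated control cultures of the same strain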; settings: S. cerevisiae mlh1 strain growth inhibition, stronger effect = higher value
How it was run: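 Read-out: growth inhibition versus vehicle controls. Strain: engineered yeast with a defined DNA repair or cell cycle defect, compound-treated.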

[2] = NCI Yeast Anticancer Drug Screen. Data for the sgs1 strain (AID 173);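 further: 0% = growth of vehicle-only control cultures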; settings: S. cerevisiae sgs1 mutant, stronger effect = higher value
How it was run: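 Read-out: yeast growth inhibition relative to vehicle controls, following compound exposure of a strain with a defined DNA repair/cell cycle alteration.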

[3] = NCI Yeast Anticancer Drug Screen. Data for the mlh1 rad18 strain (AID 175); settings: S. cerevisiae mlh1 rad18 strain growth inhibition, stronger effect = higher value
How it was run: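 Yeast w/ defined DNA-repair lesions; compound exposure; growth vs vehicle controls → % inhibition.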

[4] = NCI Yeast Anticancer Drug Screen. Data for the rad18 strain (AID 177); settings: S. cerevisiae rad18 mutant growth inhibition, stronger effect = higher value
How it was run: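 Readout: growth inhibition vs vehicle controls. Cells: genetically altered yeast strain, DNA repair defect.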

[5] = NCI Yeast Anticancer Drug Screen. Data for the rad52 strain (AID 147);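 further: 0% = growth of vehicle-treated control cultures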; settings: S. cerevisiae rad52 mutant growth inhibition, stronger effect = higher value
How it was run: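 Read-out: growth inhibition versus vehicle-treated controls. Cells were a DNA repair-deficient yeast strain treated with compounds.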

[6] = NCI Yeast Anticancer Drug Screen. Data for the wt1 strain (AID 149);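 further: 0% = growth of vehicle-treated wt1 cultures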; settings: S. cerevisiae wt1 strain (SPY 50644) growth inhibition, stronger effect = higher value
How it was run: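 Growth inhibition read against vehicle controls after compound exposure of the wt1 yeast strain.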

[7] = NCI Yeast Anticancer Drug Screen. Data for the mgt1 strain (AID 153); settings: S. cerevisiae mgt1 mutant growth inhibition, stronger effect = higher value
How it was run: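 mgt1 yeast grown with test compound; read-out is growth inhibition versus vehicle-treated cultures.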

[8] = NCI Yeast Anticancer Drug Screen. Data for the rad50 strain (AID 155);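 further: 0% = growth of vehicle-only cultures of the same strain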; settings: S. cerevisiae rad50 strain growth inhibition, stronger effect = higher value
How it was run: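 Readout: growth inhibition relative to vehicle-treated cultures. Compound exposure was carried out in a genetically defined yeast strain deficient in DNA damage repair.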

[9] = NCI Yeast Anticancer Drug Screen. Data for the mec2-1 strain (AID 157); settings: S. cerevisiae mec2-1 strain, stronger effect = higher value
How it was run: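 Yeast mec2-1 mutant treated with compound. Readout: growth inhibition vs vehicle controls.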

[10] = NCI Yeast Anticancer Drug Screen. Data for the rad14 strain (AID 159);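 further: 0% = growth of vehicle-treated control cultures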; settings: S. cerevisiae rad14 strain growth inhibition, stronger effect = higher value
How it was run: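 Growth inhibition vs vehicle controls; genetically altered yeast strain (DNA damage repair defect) treated with test compounds.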

[11] = NCI Yeast Anticancer Drug Screen. Data for the sgs1 mgt1 strain (AID 161);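 further: 0% = growth of cultures given vehicle only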; settings: S. cerevisiae sgs1 mgt1 strain, stronger effect = higher value
How it was run: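 Test agents were incubated with a DNA-repair-mutant yeast strain. Growth was then read and compared against vehicle-treated controls.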

[12] = NCI Yeast Anticancer Drug Screen. Data for the CLN2oe strain (AID 163);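 further: 0% = growth of vehicle-only control cultures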; settings: S. cerevisiae CLN2oe strain, stronger effect = higher value
How it was run: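 Read-out: yeast growth inhibition, expressed relative to vehicle-only controls. The strain bears an engineered cell-cycle alteration.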

[13] = NCI Yeast Anticancer Drug Screen. Data for the bub3 strain (AID 167); settings: S. cerevisiae bub3 mutant strain, stronger effect = higher value
How it was run: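 Readout: yeast growth inhibition, expressed relative to vehicle-only wells. The test organism is a mutant strain from a panel with lesions in DNA repair or checkpoint genes.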

[14] = NCI Yeast Anticancer Drug Screen. Data for the wt2 strain (AID 169);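 further: 0% = growth of vehicle-treated yeast cultures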; settings: S. cerevisiae wt2 strain growth inhibition, stronger effect = higher value
How it was run: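 Read-out: growth inhibition versus vehicle-treated control cultures after compound exposure of the yeast strain.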

[15] = NCI Yeast Anticancer Drug Screen. Data for the cln2 rad14 strain (AID 165);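 further: 0% = growth equal to vehicle treated cultures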; settings: S. cerevisiae cln2 rad14 strain, stronger effect = higher value
How it was run: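 cln2 rad14 yeast strain; compound exposure; growth inhibition read vs vehicle controls.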

[16] = at 5.0 µM (retest, dose inferred, filed as 0.5)
[17] = at 50.0 µM (retest, dose inferred, filed as 5.0)

Measured: growth inhibition

CC1(C)[C@@H]2CC[C@]1(C)[C@H](OC(=O)CSC#N)C2
inactive: [1]; at 1.2 µM 7% | [1]; at 3.7 µM 9% | [1]; at 11.0 µM 29% | [2]; at 1.2 µM 9% | [2]; at 3.7 µM 23% | [2]; at 11.0 µM 66% | [3]; [16] 9% | [4]; at 1.2 µM 9% | [4]; at 3.7 µM 14% | [4]; at 11.0 µM 28%
active: [1]; at 33.0 µM 73% | [1]; at 100.0 µM 98% | [2]; at 33.0 µM 94% | [2]; at 100.0 µM 97% | [3]; [17] 98% | [3]; at 50.0 µM 98.8% | [4]; at 33.0 µM 92% | [4]; at 100.0 µM 96%

OC(c1ccc(F)cc1)(c1ccc(F)cc1)C1CC1
inactive: [5]; at 1.2 µM -39% | [5]; at 3.7 µM -58% | [5]; at 11.0 µM -47% | [5]; at 33.0 µM 12% | [6]; at 1.2 µM -38% | [6]; at 3.7 µM -33% | [6]; at 11.0 µM -36% | [6]; at 33.0 µM -27% | [7]; at 1.2 µM -36% | [7]; at 3.7 µM -47% | [7]; at 11.0 µM -47% | [7]; at 33.0 µM -51% | [7]; at 100.0 µM 20% | [8]; at 1.2 µM -31% | [8]; at 3.7 µM -32% | [8]; [16] 59% | [8]; at 11.0 µM -26% | [8]; at 33.0 µM 32% | [8]; at 50.0 µM 62.9% | [9]; at 1.2 µM -87% | [9]; at 3.7 µM -42% | [9]; [16] 68% | [9]; at 11.0 µM -67% | [9]; at 33.0 µM -32% | [9]; at 50.0 µM 40.1% | [10]; at 1.2 µM -18% | [10]; at 3.7 µM -18% | [10]; at 11.0 µM -7% | [10]; at 33.0 µM 8% | [11]; [16] -4% | [11]; at 50.0 µM 51.4% | [12]; at 1.2 µM -16% | [12]; at 3.7 µM -3% | [12]; at 11.0 µM -9% | [12]; at 33.0 µM -8% | [13]; at 1.2 µM -32% | [13]; at 3.7 µM -27% | [13]; [16] 20% | [13]; at 11.0 µM -13% | [13]; at 33.0 µM -16% | [13]; at 50.0 µM 64.8% | [14]; at 1.2 µM -25% | [14]; at 3.7 µM -25% | [14]; at 11.0 µM -5% | [14]; at 33.0 µM -28% | [1]; at 1.2 µM -39% | [1]; at 3.7 µM -64% | [1]; at 11.0 µM -66% | [1]; at 33.0 µM -42% | [2]; at 1.2 µM -62% | [2]; at 3.7 µM -43% | [2]; at 11.0 µM -52% | [2]; at 33.0 µM -42% | [3]; [16] 67% | [3]; at 50.0 µM 64% | [4]; at 1.2 µM -8% | [4]; at 3.7 µM -11% | [4]; at 11.0 µM -21% | [4]; at 33.0 µM 46%
active: [5]; at 100.0 µM 76% | [6]; at 100.0 µM 90% | [8]; [17] 99% | [8]; at 100.0 µM 94% | [9]; [17] 100% | [9]; at 100.0 µM 95% | [10]; at 100.0 µM 97% | [11]; [17] 77% | [12]; at 100.0 µM 93% | [13]; [17] 81% | [13]; at 100.0 µM 96% | [14]; at 100.0 µM 87% | [1]; at 100.0 µM 92% | [2]; at 100.0 µM 86% | [3]; [17] 100% | [4]; at 100.0 µM 95%

C#CCCCc1ccccc1
inactive: [5]; at 1.2 µM -67% | [5]; at 3.7 µM -68% | [5]; at 11.0 µM -68% | [5]; at 33.0 µM -43% | [5]; at 100.0 µM 66% | [6]; at 1.2 µM -29% | [6]; at 3.7 µM -24% | [6]; at 11.0 µM -28% | [6]; at 33.0 µM -9% | [6]; at 100.0 µM 57% | [7]; at 1.2 µM -19% | [7]; at 3.7 µM -14% | [7]; at 11.0 µM -7% | [7]; at 33.0 µM 16% | [8]; at 1.2 µM -48% | [8]; at 3.7 µM -45% | [8]; [16] -13% | [8]; at 11.0 µM -36% | [8]; at 33.0 µM -24% | [8]; [17] 37% | [8]; at 50.0 µM 24.1% | [8]; at 100.0 µM 65% | [9]; at 1.2 µM -21% | [9]; at 3.7 µM -12% | [9]; [16] -13% | [9]; at 11.0 µM -41% | [9]; at 33.0 µM 31% | [9]; [17] 18% | [9]; at 50.0 µM 47.4% | [10]; at 1.2 µM -36% | [10]; at 3.7 µM -39% | [10]; at 11.0 µM -31% | [10]; at 33.0 µM -17% | [11]; [16] -9% | [11]; [17] 15% | [11]; at 50.0 µM 63.6% | [12]; at 1.2 µM -7% | [12]; at 3.7 µM -5% | [12]; at 11.0 µM 4% | [12]; at 33.0 µM 2% | [15]; [16] 17% | [15]; [17] 37% | [15]; at 50.0 µM 18.1% | [13]; at 1.2 µM -31% | [13]; at 3.7 µM -33% | [13]; [16] 0% | [13]; at 11.0 µM -25% | [13]; at 33.0 µM 2% | [13]; at 50.0 µM 39.9% | [14]; at 1.2 µM -52% | [14]; at 3.7 µM -55% | [14]; at 11.0 µM -54% | [14]; at 33.0 µM -31% | [14]; at 100.0 µM 14% | [1]; at 1.2 µM -20% | [1]; at 3.7 µM -22% | [1]; at 11.0 µM -26% | [1]; at 33.0 µM 19% | [2]; at 1.2 µM -48% | [2]; at 3.7 µM -61% | [2]; at 11.0 µM -56% | [2]; at 33.0 µM -12% | [3]; [16] 15% | [3]; at 50.0 µM 26.7% | [4]; at 1.2 µM -56% | [4]; at 3.7 µM -49% | [4]; at 11.0 µM -58% | [4]; at 33.0 µM -28% | [4]; at 100.0 µM 65%
active: [7]; at 100.0 µM 91% | [9]; at 100.0 µM 98% | [10]; at 100.0 µM 94% | [12]; at 100.0 µM 73% | [13]; [17] 79% | [13]; at 100.0 µM 97% | [1]; at 100.0 µM 98% | [2]; at 100.0 µM 89% | [3]; [17] 70%
